Laboratory results as given in PubChem BioAssay (EPA / NIEHS).
Records with an inconclusive call do not appear. Calls of active or inactive are those of the source. How the source made its calls: active means hit-call score of the fitted dose curve at least 0.9, where 1 is the maximum; inconclusive means response in the unintended direction; inactive means score below 0.9.

System: rat Monoamine Oxidase, MAO-A, Central (MAOAC), gene 29253
Test: NVS_ENZ_rMAOAC: NovaScreen (NVS) Enzymatic Assay for rat Monoamine Oxidase, MAO-A, Central (MAOAC) (AID 2283243);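 further: potency refers to inhibition seen as signal drop below DMSO baseline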
Summary of the method: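 Rat brain tissue extract served as the cell-free enzyme source; activity was measured by radiometric scintillation counting 1.5 hours after compound addition. Loss of signal relative to DMSO baseline indicated inhibition; primary screen at 25 uM in duplicate.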

SMILES | outcome | AC50
CCCCCCCCCCCCCCCCO | inactive | 
Oc1ccc(Nc2ccccc2)cc1 |  | 17.7 µM (active)
c1ccc2c(c1)ccc1ncccc12 |  | 2.35 µM (active)
Nc1cccc(N)c1 |  | 4.33 µM (active)
C=Cc1cccc(C)c1 | inactive | 
CC(=O)Nc1ccc(C(=O)CCl)cc1 |  | 5.58 µM (active)
CCOc1ccc(NC(N)=O)cc1 |  | 16.6 µM (active)
Nc1ccc(Cl)c([N+](=O)[O-])c1 |  | 12.8 µM (active)
O=C(c1ccccc1)c1ccc(O)cc1O |  | 21 µM (active)
c1ccc2c(c1)[nH]c1ccccc12 |  | 16.7 µM (active)
CC=Cc1ccc(OCC)c(O)c1 |  | 20.3 µM (active)
CCCCCCCCCCCCCCCC[N+](C)(C)Cc1ccccc1 | inactive | 
c1ccc2cc3ccccc3cc2c1 |  | 25 µM (active)
COc1ccc2nc(N)sc2c1 |  | 9.33 µM (active)
O=C1OC2(c3ccccc31)c1cc(I)c(O)c(I)c1Oc1c2cc(I)c(O)c1I |  | 0.828 µM (active)
CC=Cc1ccc(OC)c(OC)c1 |  | 17.2 µM (active)
Cc1c(Cl)c(=O)oc2cc(O)ccc12 |  | 12.2 µM (active)
CCC(=O)OC/C=C(\C)CCC=C(C)C | inactive | 
Nc1ccc(Oc2cccc(Oc3ccc(N)cc3)c2)cc1 |  | 22.7 µM (active)
Cc1ccc2sc3cccc(C)c3c2c1 | inactive | 
O=C1c2ccccc2C(=O)c2c(Cl)cccc21 |  | 3.72 µM (active)
Cc1cc(C)c(C=O)c(C)c1 |  | 19.9 µM (active)
O=[N+]([O-])c1ccc(O)cc1C(F)(F)F |  | 21.1 µM (active)
CN1CN(C)CN(C)C1 | inactive | 
CCNc1nc(N)nc(Cl)n1 |  | 37.6 µM (active)
Oc1cccc2ccccc12 |  | 15.4 µM (active)
Oc1cccc2c(O)cccc12 |  | 25 µM (active)
COC(=O)c1ccccc1C(=O)O | inactive | 
CC(=O)CCc1ccc(O)cc1 |  | 17.5 µM (active)
CC(=O)Nc1ccc(N=Nc2cc(C)ccc2O)cc1 |  | 0.0709 µM (active)

Molecular target: rat Corticotropin Releasing Factor Receptor (CRF), Crhr1 (gene 58959) (UniProt P35353)
Test: NVS_GPCR_rCRF: NovaScreen (NVS) G Protein-Coupled Receptor Assay for rat Corticotropin Releasing Factor Receptor (CRF) (AID 2283300)
Summary of the method: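 Rat cortical membranes used as receptor source in a radioligand competitive displacement binding assay; scintillation read 2 h after dosing. Primary screen run in duplicate at 25 uM; loss of signal versus DMSO baseline indicates binding.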

Sequence of rat Corticotropin Releasing Factor Receptor (CRF), Crhr1 (gene 58959) (P35353 whole entry, looked up): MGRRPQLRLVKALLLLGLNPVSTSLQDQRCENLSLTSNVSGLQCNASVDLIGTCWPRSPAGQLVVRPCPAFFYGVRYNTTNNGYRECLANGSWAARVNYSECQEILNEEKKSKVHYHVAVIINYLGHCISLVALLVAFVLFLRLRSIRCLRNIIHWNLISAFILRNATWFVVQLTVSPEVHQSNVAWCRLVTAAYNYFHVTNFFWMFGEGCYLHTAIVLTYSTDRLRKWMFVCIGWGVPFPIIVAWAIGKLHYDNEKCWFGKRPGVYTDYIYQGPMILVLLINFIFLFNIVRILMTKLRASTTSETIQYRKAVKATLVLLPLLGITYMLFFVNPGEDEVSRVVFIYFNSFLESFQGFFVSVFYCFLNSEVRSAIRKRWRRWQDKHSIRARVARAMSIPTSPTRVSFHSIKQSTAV

SMILES | outcome
C[C@]12CC[C@@H]3c4ccc(O)cc4CC[C@H]3[C@@H]1CCC2=O | inactive
CCNc1nc(N)nc(Cl)n1 | inactive
OCCO | inactive
COCCOCCOCCOC | inactive

Molecular target: Voltage-dependent N-type calcium channel subunit alpha-1B (Rattus norvegicus) (UniProt Q02294)
Test: NVS_IC_rCaChN: NovaScreen (NVS) Ion Channel Assay for rat Calcium Channel, Type N (CaChN) (AID 2283317)

SMILES | outcome
CC[C@@H]1C[C@H](N(Cc2cc(C(F)(F)F)cc(C(F)(F)F)c2)C(C)=O)c2cc(C(F)(F)F)ccc2N1C(=O)OC(C)C | inactive
CC(C)COC(=O)CCCCC(=O)OCC(C)C | inactive
CN(C)CCCN(C)CCCN(C)C | inactive
CNCc1ccc(NC(=O)c2c[nH]c3c2C(=O)CCC3)cc1 | inactive
C[C@@H](Oc1ccc(CNC(=O)c2cccnc2Oc2ccc3c(c2)OCO3)c(F)c1)C(=O)O | inactive

Molecular target: Norway rat Vesicular Monoamine Transporter (VMAT2), neurotransmitter transporter, Slc18a2 (gene 25549) (UniProt Q01827)
Test: NVS_TR_rVMAT2: NovaScreen (NVS) Transporter Assay for Norway rat Vesicular Monoamine Transporter (VMAT2), neurotransmitter transporter (AID 2283376);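 further: actives lower the bound radioligand signal below the DMSO level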
Summary of the method: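 Tissue: rat forebrain extract. Format: competitive radioligand binding, cell-free. Timepoint: 1 h. Readout: filter radiodetection/scintillation. Screen: 25 uM in duplicate, then concentration series for actives. Baseline: DMSO.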

Sequence of Norway rat Vesicular Monoamine Transporter (VMAT2), neurotransmitter transporter, Slc18a2 (gene 25549) (Q01827 whole entry, looked up): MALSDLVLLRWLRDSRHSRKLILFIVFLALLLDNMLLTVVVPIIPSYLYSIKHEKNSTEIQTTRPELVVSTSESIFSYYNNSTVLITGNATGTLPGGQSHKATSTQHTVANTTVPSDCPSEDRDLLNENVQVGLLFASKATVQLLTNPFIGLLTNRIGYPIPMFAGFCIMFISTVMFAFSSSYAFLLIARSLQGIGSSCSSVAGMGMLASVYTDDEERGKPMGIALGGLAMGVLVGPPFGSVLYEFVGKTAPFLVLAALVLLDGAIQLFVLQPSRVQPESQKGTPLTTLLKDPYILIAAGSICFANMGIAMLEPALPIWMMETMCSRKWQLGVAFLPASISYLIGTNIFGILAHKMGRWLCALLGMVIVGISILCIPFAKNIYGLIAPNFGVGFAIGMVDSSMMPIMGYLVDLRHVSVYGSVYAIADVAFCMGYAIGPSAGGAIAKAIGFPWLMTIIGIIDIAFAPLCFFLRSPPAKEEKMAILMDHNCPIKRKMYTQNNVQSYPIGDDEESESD

SMILES | outcome
O=C(c1ccccc1)c1ccc(O)cc1O | inactive
Nc1ccc(Oc2cccc(Oc3ccc(N)cc3)c2)cc1 | inactive
O=C1c2ccccc2C(=O)c2c(Cl)cccc21 | inactive
Cc1cc(C)c(C=O)c(C)c1 | inactive

System: not listed separately
Test: TOX21_TRB_BLA_Agonist_Followup_viability: Viability Assessment in the Tox21 Thyroid Hormone Receptor beta Agonism Beta-lactamase (BLA) Follow-Up Assay (AID 2283956)
Summary of the method: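 TRb-bla HEK293T cells (GAL4-DBD/human TRb LBD) in 2% charcoal-stripped FBS medium were exposed 18 h at 37C to 11 concentrations in triplicate. CellTiter-Glo ATP luminescence was read after 30 min at room temperature, with bidirectional fitting against DMSO.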

SMILES | outcome
CC(=O)Nc1ccc(C(=O)CCl)cc1 | inactive
O=C(c1ccccc1)c1ccc(O)cc1O | inactive
CCNc1nc(N)nc(Cl)n1 | inactive
COC(=O)c1ccc(I)cc1S(=O)(=O)NC(=O)Nc1nc(C)nc(OC)n1 | inactive
